Data as given in ChEMBL document CHEMBL1961873, “Compounds: GSK PKIS; Assays: Nanosyn kinase panel” (2012).

Key:
[1] = target: T1, Aurora kinase A (Homo sapiens) (UniProt O14965); settings: at 1 µM;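 also: values are mean percent inhibition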
T1 sequence (whole entry): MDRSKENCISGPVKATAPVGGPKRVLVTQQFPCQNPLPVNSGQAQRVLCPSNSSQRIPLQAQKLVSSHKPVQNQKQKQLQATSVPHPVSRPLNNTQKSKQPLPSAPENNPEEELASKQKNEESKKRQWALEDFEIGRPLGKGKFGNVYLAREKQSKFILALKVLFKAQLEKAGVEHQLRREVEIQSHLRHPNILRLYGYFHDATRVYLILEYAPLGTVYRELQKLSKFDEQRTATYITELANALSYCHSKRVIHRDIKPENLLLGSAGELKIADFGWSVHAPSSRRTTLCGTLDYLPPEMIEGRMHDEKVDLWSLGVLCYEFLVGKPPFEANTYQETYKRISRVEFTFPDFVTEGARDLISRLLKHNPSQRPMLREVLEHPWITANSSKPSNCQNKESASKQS

[2] = target: Aurora kinase B (Homo sapiens) (UniProt Q96GD4); settings: at 0.1 µM
[3] = target: Aurora kinase B (Homo sapiens) (UniProt Q96GD4); settings: at 1 µM
[4] = target: T2, Aurora kinase C (Homo sapiens) (UniProt Q9UQB9); settings: at 0.1 µM
T2 sequence (whole entry): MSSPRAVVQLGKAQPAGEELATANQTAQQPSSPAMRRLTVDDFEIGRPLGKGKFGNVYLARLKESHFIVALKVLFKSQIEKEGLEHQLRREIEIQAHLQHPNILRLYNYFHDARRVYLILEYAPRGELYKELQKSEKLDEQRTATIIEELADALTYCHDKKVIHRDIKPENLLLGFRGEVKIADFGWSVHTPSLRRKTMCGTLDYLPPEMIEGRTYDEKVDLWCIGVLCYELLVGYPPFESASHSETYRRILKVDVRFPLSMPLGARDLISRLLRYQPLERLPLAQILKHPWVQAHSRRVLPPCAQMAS

[5] = target: T2, Aurora kinase C (Homo sapiens); settings: at 1 µM
[6] = target: Serine/threonine-protein kinase 10 (Homo sapiens) (UniProt O94804); settings: at 0.1 µM
[7] = target: Serine/threonine-protein kinase 10 (Homo sapiens) (UniProt O94804); settings: at 1 µM
[8] = target: T3, Mitogen-activated protein kinase kinase kinase kinase 2 (Homo sapiens) (UniProt Q12851); settings: at 0.1 µM
T3 sequence (whole entry): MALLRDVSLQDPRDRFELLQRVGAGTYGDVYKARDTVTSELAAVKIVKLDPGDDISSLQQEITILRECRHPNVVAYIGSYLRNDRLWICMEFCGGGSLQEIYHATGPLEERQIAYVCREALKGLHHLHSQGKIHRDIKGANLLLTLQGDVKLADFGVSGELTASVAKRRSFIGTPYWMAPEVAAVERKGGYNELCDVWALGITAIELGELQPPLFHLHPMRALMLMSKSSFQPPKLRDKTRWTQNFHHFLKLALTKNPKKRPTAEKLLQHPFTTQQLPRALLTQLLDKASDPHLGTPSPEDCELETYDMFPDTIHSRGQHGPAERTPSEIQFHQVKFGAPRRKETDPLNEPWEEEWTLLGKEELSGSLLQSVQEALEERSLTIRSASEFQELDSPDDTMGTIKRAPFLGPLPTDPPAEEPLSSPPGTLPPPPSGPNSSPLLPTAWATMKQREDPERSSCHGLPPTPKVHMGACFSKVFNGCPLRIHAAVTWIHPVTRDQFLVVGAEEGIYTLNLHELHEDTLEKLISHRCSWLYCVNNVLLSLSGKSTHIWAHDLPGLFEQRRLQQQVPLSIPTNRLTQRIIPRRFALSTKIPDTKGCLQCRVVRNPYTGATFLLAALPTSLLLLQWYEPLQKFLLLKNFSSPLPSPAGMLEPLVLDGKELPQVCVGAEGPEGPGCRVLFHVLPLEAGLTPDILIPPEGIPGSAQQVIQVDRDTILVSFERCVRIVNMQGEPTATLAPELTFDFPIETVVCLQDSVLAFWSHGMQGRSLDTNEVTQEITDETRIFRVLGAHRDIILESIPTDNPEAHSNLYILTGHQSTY

[9] = target: T3, Mitogen-activated protein kinase kinase kinase kinase 2 (Homo sapiens); settings: at 1 µM
[10] = target: Mitogen-activated protein kinase kinase kinase kinase 4 (Homo sapiens) (UniProt O95819); settings: at 0.1 µM
[11] = target: Mitogen-activated protein kinase kinase kinase kinase 4 (Homo sapiens) (UniProt O95819); settings: at 1 µM
[12] = target: Dual specificity mitogen-activated protein kinase kinase 1 (Homo sapiens) (UniProt Q02750); settings: at 0.1 µM
[13] = target: Dual specificity mitogen-activated protein kinase kinase 1 (Homo sapiens) (UniProt Q02750); settings: at 1 µM
[14] = target: Misshapen-like kinase 1 (Homo sapiens) (UniProt Q8N4C8); settings: at 0.1 µM
[15] = target: Misshapen-like kinase 1 (Homo sapiens) (UniProt Q8N4C8); settings: at 1 µM
[16] = target: T4, Serine/threonine-protein kinase 4 (Homo sapiens) (UniProt Q13043); settings: at 0.1 µM
T4 sequence (whole entry): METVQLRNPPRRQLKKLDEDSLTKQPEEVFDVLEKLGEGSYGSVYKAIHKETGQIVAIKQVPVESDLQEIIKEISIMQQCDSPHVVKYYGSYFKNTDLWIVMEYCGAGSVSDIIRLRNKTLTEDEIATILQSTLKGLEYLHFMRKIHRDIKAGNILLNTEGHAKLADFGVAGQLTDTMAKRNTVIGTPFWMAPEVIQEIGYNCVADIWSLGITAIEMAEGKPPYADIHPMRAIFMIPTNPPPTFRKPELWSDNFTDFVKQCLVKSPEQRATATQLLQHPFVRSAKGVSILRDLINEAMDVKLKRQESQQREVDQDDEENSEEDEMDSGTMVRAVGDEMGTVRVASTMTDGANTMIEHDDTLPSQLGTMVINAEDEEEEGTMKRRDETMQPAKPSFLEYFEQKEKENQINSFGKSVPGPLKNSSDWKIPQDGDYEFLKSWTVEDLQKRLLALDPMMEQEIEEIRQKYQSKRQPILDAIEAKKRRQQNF

[17] = target: T4, Serine/threonine-protein kinase 4 (Homo sapiens); settings: at 1 µM
[18] = target: T5, Serine/threonine-protein kinase 3 (Homo sapiens) (UniProt Q13188); settings: at 0.1 µM
T5 sequence (whole entry): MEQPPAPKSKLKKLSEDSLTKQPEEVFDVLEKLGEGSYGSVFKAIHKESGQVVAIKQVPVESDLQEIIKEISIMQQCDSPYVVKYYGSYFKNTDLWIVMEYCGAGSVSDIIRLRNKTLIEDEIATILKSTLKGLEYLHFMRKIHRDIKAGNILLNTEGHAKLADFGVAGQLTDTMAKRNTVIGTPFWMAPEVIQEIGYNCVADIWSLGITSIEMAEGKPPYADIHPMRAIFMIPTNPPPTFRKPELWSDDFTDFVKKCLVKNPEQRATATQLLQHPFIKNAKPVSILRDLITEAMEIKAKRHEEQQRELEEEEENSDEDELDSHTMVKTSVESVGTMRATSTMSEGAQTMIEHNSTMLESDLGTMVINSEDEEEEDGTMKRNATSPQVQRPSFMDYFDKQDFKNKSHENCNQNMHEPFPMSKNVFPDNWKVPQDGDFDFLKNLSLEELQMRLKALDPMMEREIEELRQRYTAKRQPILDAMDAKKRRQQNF

[19] = target: T5, Serine/threonine-protein kinase 3 (Homo sapiens); settings: at 1 µM
[20] = target: Serine/threonine-protein kinase 26 (Homo sapiens) (UniProt Q9P289); settings: at 0.1 µM
Sequence of Serine/threonine-protein kinase 26 (Homo sapiens) (Q9P289 2-416 limits assumed): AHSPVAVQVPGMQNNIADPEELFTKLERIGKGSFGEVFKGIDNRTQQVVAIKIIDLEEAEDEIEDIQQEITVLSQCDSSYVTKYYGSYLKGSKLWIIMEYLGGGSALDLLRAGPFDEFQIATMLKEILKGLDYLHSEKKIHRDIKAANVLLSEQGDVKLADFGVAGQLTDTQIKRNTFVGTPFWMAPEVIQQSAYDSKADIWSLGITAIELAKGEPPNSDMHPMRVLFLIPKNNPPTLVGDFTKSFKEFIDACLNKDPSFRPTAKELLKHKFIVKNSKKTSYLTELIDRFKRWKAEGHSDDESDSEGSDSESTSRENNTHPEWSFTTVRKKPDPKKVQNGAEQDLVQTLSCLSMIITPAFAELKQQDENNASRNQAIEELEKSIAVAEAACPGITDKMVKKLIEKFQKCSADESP

Sequence of Serine/threonine-protein kinase 10 (Homo sapiens) (O94804 whole entry, looked up): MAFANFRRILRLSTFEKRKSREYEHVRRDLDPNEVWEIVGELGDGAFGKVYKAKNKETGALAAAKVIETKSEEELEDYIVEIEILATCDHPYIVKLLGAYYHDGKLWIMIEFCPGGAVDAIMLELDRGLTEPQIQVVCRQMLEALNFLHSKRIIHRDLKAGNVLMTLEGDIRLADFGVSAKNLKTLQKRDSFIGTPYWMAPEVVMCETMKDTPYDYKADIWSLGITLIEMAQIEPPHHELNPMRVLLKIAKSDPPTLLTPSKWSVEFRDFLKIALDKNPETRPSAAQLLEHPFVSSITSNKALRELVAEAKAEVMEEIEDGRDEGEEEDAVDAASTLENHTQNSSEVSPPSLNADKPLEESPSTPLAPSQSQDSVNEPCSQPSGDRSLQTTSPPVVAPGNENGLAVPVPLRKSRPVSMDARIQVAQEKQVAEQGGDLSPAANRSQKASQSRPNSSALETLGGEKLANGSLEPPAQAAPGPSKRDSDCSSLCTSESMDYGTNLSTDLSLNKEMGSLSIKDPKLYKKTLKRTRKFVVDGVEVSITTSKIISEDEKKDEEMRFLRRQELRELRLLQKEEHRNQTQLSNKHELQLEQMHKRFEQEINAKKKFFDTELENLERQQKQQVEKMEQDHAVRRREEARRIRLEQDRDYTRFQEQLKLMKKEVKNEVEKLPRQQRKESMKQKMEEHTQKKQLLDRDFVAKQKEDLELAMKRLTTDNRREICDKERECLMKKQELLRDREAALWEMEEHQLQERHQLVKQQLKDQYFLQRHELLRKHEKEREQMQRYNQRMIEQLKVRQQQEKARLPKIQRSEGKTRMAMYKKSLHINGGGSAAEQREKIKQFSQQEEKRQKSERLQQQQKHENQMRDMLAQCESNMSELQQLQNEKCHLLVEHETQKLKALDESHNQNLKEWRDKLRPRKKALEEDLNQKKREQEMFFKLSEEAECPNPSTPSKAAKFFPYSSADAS
Sequence of Mitogen-activated protein kinase kinase kinase kinase 4 (Homo sapiens) (O95819 2-1239 limits assumed): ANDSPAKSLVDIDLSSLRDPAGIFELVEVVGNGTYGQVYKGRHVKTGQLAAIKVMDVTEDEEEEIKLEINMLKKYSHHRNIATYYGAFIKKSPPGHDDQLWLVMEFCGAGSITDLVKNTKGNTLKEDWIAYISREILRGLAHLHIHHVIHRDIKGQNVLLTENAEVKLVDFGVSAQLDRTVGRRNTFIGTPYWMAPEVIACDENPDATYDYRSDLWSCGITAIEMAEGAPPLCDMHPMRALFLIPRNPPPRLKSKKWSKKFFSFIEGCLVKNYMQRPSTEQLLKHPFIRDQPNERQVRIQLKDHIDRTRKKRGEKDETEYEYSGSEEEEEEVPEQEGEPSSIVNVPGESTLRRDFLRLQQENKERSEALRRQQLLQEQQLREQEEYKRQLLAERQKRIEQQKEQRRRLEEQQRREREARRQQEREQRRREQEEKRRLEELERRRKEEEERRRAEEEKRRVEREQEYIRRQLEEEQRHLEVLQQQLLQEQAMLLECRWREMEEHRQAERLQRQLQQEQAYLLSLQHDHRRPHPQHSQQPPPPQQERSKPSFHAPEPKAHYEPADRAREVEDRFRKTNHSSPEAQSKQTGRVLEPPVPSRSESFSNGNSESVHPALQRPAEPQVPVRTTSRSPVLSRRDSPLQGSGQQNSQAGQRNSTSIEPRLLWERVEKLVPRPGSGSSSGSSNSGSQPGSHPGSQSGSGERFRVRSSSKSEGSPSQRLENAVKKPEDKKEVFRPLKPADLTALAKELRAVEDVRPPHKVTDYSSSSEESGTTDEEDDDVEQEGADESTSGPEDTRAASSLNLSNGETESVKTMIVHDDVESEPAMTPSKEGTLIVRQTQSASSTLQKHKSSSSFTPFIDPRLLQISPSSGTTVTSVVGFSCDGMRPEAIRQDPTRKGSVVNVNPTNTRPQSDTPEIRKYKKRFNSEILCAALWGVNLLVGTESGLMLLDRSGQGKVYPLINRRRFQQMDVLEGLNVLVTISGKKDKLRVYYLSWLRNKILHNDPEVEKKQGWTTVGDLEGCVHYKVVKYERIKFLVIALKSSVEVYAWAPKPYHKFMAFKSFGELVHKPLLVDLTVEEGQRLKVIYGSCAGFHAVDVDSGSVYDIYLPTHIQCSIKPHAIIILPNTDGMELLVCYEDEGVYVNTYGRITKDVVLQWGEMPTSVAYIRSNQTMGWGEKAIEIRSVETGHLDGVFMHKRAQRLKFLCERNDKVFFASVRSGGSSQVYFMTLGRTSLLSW
Sequence of Misshapen-like kinase 1 (Homo sapiens) (Q8N4C8 whole entry, looked up): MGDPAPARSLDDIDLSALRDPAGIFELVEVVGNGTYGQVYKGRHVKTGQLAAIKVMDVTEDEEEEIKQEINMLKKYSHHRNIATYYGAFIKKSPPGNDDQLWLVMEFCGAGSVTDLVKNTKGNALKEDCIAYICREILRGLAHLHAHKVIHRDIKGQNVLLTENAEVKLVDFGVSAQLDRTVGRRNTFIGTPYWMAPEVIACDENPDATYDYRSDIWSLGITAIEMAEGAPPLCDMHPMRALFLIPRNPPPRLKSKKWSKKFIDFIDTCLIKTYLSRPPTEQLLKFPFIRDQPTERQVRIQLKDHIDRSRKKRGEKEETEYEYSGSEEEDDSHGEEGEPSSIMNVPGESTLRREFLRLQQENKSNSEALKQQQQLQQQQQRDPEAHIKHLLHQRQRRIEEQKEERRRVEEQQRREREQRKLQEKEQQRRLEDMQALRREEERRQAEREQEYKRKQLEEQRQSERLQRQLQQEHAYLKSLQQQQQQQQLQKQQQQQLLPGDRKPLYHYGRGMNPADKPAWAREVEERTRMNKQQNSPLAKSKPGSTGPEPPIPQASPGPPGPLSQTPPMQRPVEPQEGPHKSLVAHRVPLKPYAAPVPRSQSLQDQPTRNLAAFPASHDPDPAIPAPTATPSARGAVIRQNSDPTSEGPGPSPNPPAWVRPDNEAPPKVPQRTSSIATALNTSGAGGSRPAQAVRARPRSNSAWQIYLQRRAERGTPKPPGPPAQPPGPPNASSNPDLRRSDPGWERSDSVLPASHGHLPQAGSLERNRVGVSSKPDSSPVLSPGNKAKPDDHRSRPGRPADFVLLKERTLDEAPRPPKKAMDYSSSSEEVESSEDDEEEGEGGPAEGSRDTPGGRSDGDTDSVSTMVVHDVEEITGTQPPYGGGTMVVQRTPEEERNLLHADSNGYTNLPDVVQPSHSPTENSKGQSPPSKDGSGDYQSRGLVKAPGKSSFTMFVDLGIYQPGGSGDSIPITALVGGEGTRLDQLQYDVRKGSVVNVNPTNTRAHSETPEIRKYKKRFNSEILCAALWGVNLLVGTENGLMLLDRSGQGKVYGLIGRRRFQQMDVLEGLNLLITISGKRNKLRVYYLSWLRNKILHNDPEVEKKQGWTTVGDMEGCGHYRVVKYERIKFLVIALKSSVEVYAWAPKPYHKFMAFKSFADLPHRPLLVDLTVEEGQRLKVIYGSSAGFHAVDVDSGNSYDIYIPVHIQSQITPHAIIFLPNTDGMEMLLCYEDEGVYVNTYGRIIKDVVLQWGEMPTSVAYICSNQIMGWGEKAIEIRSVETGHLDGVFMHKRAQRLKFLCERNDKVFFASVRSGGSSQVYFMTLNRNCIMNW
Sequence of Aurora kinase B (Homo sapiens) (Q96GD4 whole entry): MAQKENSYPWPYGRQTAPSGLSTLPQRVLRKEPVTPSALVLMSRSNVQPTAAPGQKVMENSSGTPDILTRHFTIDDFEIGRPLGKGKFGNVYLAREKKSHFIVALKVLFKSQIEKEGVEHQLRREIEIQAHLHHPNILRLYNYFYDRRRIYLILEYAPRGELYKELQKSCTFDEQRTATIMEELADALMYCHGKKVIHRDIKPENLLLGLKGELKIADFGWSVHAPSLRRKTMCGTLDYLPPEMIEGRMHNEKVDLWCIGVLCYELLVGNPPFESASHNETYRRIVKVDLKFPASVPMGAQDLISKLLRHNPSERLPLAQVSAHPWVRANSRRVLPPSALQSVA
Sequence of Dual specificity mitogen-activated protein kinase kinase 1 (Homo sapiens) (Q02750 whole entry): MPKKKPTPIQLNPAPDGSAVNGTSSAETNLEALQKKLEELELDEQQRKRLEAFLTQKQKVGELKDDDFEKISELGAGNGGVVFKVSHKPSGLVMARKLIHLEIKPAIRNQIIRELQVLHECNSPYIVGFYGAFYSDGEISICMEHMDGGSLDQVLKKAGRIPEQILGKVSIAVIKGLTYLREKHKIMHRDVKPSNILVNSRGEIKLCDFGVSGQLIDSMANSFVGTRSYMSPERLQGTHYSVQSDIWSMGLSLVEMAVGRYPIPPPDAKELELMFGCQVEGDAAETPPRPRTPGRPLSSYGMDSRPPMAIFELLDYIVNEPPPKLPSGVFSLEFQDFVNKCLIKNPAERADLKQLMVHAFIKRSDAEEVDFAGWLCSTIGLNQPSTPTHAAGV

SMILES	inhibition [1] [%]	inhibition [2] [%]	inhibition [3] [%]	inhibition [4] [%]	inhibition [5] [%]	inhibition [6] [%]	inhibition [7] [%]	inhibition [8] [%]	inhibition [9] [%]	inhibition [10] [%]	inhibition [11] [%]	inhibition [12] [%]	inhibition [13] [%]	inhibition [14] [%]	inhibition [15] [%]	inhibition [16] [%]	inhibition [17] [%]	inhibition [18] [%]	inhibition [19] [%]	inhibition [20] [%]
CS(=O)(=O)CCNCc1coc(-c2ccc3ncnc(Nc4ccc(OCc5ccccc5)cc4)c3c2)c1	4.78	1.47	9.78	1.46	8.58	8.03	6.21	0.9	3.83	3.41	7.26	2.33	3.36	5.08	4.66	2.75	3.41	4.25	3.71	-2.22
[O-][S+]1CCN(Cc2ccc(-c3ccc4ncnc(Nc5ccc(OCc6cccc(F)c6)c(Cl)c5)c4c3)o2)CC1	4.74	4.97	9.46	0.94	6.06	9.61	15.9	1.81	5.19	7.46	9.56	5.35	4.93	7.98	8	6.28	8.16	8.11	9.49	0.51
CCCN1CCC(c2ccc(Nc3nc(Nc4cc(F)ccc4C(N)=O)c4cc[nH]c4n3)c(OC)c2)CC1	10.4	1.95	3.04	0.37	-4.81	7.74	29.2	10.2	51.6	28.1	78.9	9.27	37.7	21.8	70.2	10.6	43.9	5.71	13.8	-0.72
COc1ccc(-c2nn3ncccc3c2-c2ccnc(Nc3ccc4c(c3)OCCO4)n2)cc1	63.2	3.61	17.4	6.73	46.8	11.2	55.1	0.69	4.16	0.61	9.82	0.5	1.59	3.01	7.26	-0.55	1.99	-0.94	-0.28	0.86
Nc1nc(-c2ccc(F)cc2)c(-c2ccc3ncccc3n2)s1	10.6	6.06	7.91	2.74	-0.03	5.75	10.1	2.4	3.82	17.7	61.8	6.1	4.31	13.2	47.9	6.16	6.98	7.16	5.82	0.24
CC1=C(C(=O)Nc2cc(Cl)c3[nH]ncc3c2)C(c2ccc(C(F)(F)F)cc2)CC(=O)N1 (stereo not given)	16.6	2.95	10	0.68	7.15	6.25	7.45	2	3.92	2.89	10.2	9.84	35.5	4.68	9.18	3.11	5.19	1.89	4.7	0.06
CNC(=O)c1cccc(C#Cc2cncnc2Nc2ccc(OCc3cccc(F)c3)c(Cl)c2)c1	11.8	-0.67	4.77	1.94	-5.97	0	4.51	-1.31	0.34	-0.86	5.4	0.1	1.05	-0.5	5.14	4.83	8.84	5.85	7.85	0.31
NS(=O)(=O)c1ccc(N/N=C2\C(=O)Nc3ccc4ncccc4c32)cc1	91.8	20	67.9	15.8	91.9	4.44	13.1	11.7	49.8	44.4	82.4	14.3	61.1	34.1	76.2	84.6	89.5	80.3	88.3	43.6
Cc1cccc(Nc2ncc(-c3ccccc3)o2)c1	7.93	3.4	7.88	0.68	11.2	3.16	7.96	1.52	4.15	2.79	14.1	2.53	2.53	2.9	10.2	1.44	4.08	1.8	4.97	0.69
Fc1ccc(-c2nn3ccccc3c2-c2ccncc2)cc1	8.81	-1.03	4.77	0.61	2.01	2.07	1.79	2.33	7.42	5.52	38.3	1.23	2.3	4.74	22.3	0.01	0.15	0.09	0.63	-1.27
CN1CCC(n2cnc(-c3ccc(F)cc3)c2-c2ccnc(Nc3ccccc3)n2)CC1	5.7	3.55	3.9	0.71	-2.98	2.62	8.59	1.51	10.3	4.88	41.2	3.25	4.26	8.59	41.2	3.25	6.2	1.1	3.6	0.76
COC(=O)Nc1nc2ccc(S(=O)(=O)c3ccc(NC(=O)Nc4cc(C(F)(F)F)ccc4F)cc3)cc2[nH]1	8.25	3.7	7.15	0.87	14.1	3.49	10.6	-0.09	1.67	2.49	6.09	2.83	2.72	5.17	8.15	3.71	4.43	4	3.06	0.89
COc1cc(/C=N/Nc2ncnc3[nH]ncc23)ccc1O	55.1	9.45	42.1	6.8	66	5.88	19.5	1.7	9.66	7.81	38.5	3.54	3.75	6.75	25.1	6.37	19.5	5.9	15.1	-1.06
